Screens from PubChem.
JMJD2A Tudor – JMJD2A Tudor domain (human) inhibition; actives 4.4% (n = 390,000); AlphaScreen JMJD2A-Tudor / H3K4me3 peptide binding; Potency, µM (highest dose often 114 µM), without a hit: at the top dose activity change, negative = inhibition, hits mostly inhibitors; AID 504339; further: potency means the concentration at half of the fitted maximal effect; on the % scale 0 is the no-effect control and ±100 the full control effect; nearly all actives have a fitted effect of over 50% in size
L3MBTL1 inh – inhibitors of human L3MBTL1; Q9Y468; AlphaScreen L3MBTL1–H3K9me1 peptide binding; Potency, µM (highest dose often 57.1 µM), inactives show top-dose activity, negative = inhibition, most hits filed as inhibitors; actives 0.66% (n = 230,000); AID 485360; further: potency means the concentration at half of the fitted maximal effect; on the % scale 0 is the no-effect control and ±100 the full control effect; nearly all actives have a fitted effect of over 60% in size
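L3MBTL1 50 nM + b-AHA-H3(1-15)K9me1 75 nM, 30 min RT; compound added, 30 min RT; streptavidin donor/Ni-chelate acceptor beads 10 ug/mL each final, 30 min RT dark; AlphaScreen read.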
HP1b chromo inh – HP1-beta chromodomain-methylated histone interaction inhibition; P83916; AlphaScreen HP1-beta / biotin-H3K9me3 peptide binding; Potency, µM (top dose mostly 114 µM), for inactives: at the top dose activity change, negative = inhibition, most hits filed as inhibitors; actives 0.56% (n = 390,000); further: potency means the concentration at half of the fitted maximal effect; nearly all actives have a fitted effect of over 70% in size
Target sequence (P83916 whole entry, looked up): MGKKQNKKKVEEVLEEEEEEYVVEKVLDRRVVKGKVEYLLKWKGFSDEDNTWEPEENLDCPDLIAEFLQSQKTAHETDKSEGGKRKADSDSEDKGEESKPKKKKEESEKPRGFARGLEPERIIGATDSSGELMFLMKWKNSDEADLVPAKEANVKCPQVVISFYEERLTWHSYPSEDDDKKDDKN
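Compound inhibition of the preformed complex between 50 nM HP1-beta and 50 nM biotinylated H3K9me3 peptide was read by AlphaScreen. Buffer was PBS pH 7.4 with 0.01% Tween-20. Incubations ran 30 min at room temperature, with 10 ug/mL donor/acceptor beads.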
BAZ2B inh – inhibitors of human BAZ2B bromodomain. actives 4.4% (n = 360,000). Q9UIF8. Potency, µM (titrated, usually from 114 µM), for inactives: at the top dose activity change, negative = inhibition, usual class: inhibitors. AID 504333. AlphaScreen BAZ2B-H3K14Ac peptide displacement; further: potency means the concentration at half of the fitted maximal effect; on the % scale 0 is the no-effect control and ±100 the full control effect; nearly all actives have a fitted effect of over 60% in size
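BAZ2B 50 nM plus b-H3(5-23)K14Ac 50 nM, PBS pH 7.4/0.01% Tween-20, 30 min RT; compound added (max 110 uM), 30 min RT; streptavidin donor/Ni-chelate acceptor beads 10 ug/mL final, 20 min dark; AlphaScreen read.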
PI5P4K alpha inh – blocks human PI5P4K alpha kinase activity | P48426 | PI5P4Kalpha enzyme, ADP-Glo luminescence, 60 min; stronger effect = lower value | actives 1.2% (n = 330,000) | max response, %; active means max response of -50% or lower; inconclusive means between -30% and -50%; inactive means -30% or higher; further: value at the top dose of about 77 µM; on the % scale 0 is the no-effect control and ±100 the full control effect
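Quantitative HTS of the MLSMR library against PI5P4Kalpha with substrate. ATP added last at 5 microM final; room temperature, 60 minutes. Remaining ATP depleted, ADP converted and read as luminescence.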
G9a inh – blocks human histone lysine methyltransferase G9a | Q96KQ7 | G9a H3K9 monomethylation, AlphaScreen, 2 h | Potency, µM (highest dose often 102 µM), for the others: top-dose activity, negative = inhibition, usual class: inhibitors | actives 8.8% (n = 350,000); further: potency means the concentration at half of the fitted maximal effect; on the % scale 0 is the no-effect control and ±100 the full control effect; nearly all actives have a fitted effect of over 75% in size
Target sequence (Q96KQ7 913-1193 limits assumed): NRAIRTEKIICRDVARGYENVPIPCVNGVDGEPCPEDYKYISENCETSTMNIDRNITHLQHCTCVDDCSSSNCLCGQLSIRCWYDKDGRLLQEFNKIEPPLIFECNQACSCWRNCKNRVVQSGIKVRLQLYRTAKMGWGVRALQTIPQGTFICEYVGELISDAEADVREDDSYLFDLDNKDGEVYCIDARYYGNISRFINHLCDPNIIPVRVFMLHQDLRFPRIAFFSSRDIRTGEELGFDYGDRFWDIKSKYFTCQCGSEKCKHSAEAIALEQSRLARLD
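Chemiluminescent proximity detection of H3K9 monomethylation, read after 10 min bead incubation in the dark. Reaction: 20 nM G9a, 500 nM biotin-H3K9 peptide, 20 uM SAM cofactor, 2 h, room temperature, following 15 min enzyme-compound preincubation.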
Active calls of the source: *; ! = a repeat was not active; [ ] = dose if it differs, or a comment. Sampled rows, rich in hits. Any-hit rate of the full collection: about 11%. Unless noted, the call rests on the fitted dose curve; in most records, active means well fitted inhibition curve with a large enough effect; inconclusive means small, poorly fitted or top-dose-only effect; inactive means no such curve, though single readings can be large or run the other way.

How did CN(C)CCOC(C)(c1ccccc1)c1ccccn1 (stereo not drawn) do in these assays?
JMJD2A Tudor: -7%; L3MBTL1 inh: -4%; HP1b chromo inh: 8%; BAZ2B inh: 0%; PI5P4K alpha inh: 0; G9a inh: 10µM*!

How did Cc1ccc(-c2ccc(/C=C3/NC(=O)NC3=O)o2)cc1[N+](=O)[O-] do in these assays?
JMJD2A Tudor: -32%; L3MBTL1 inh: -5%; HP1b chromo inh: 15%; BAZ2B inh: -30%; PI5P4K alpha inh: -10; G9a inh: inconclusive

What do the screens show for `COc1ccc(Br)cc1CNC(=O)CCCn1c(=O)c2cccn2c2cccnc21`?
JMJD2A Tudor: -14%; HP1b chromo inh: 55%; BAZ2B inh: -3%; G9a inh: 5%[59 µM]

Results for O=C(COC(=O)C1CCN(c2ccc(C(F)(F)F)cn2)CC1)Nc1cccc(F)c1 ?
JMJD2A Tudor: 7%; L3MBTL1 inh: 61%; HP1b chromo inh: 116%; BAZ2B inh: 6%; PI5P4K alpha inh: 18; G9a inh: inconclusive

How did O=C(Nc1ccc(F)c(Cl)c1)C1CCN(S(=O)(=O)c2ccc3c(c2)CCCN3C(=O)C2CCC2)CC1 do in these assays?
JMJD2A Tudor: inconclusive; HP1b chromo inh: 28%[57 µM]; BAZ2B inh: 3%; G9a inh: 3%[59 µM]

What do the screens show for `Cc1ccc(CNC(=O)c2ccc(CS(=O)Cc3ccccc3Cl)o2)cc1` (stereo not drawn)?
JMJD2A Tudor: -8%; HP1b chromo inh: 44%; BAZ2B inh: -20%; PI5P4K alpha inh: 6; G9a inh: -36%

What do the screens show for `O=C(Nc1nc(-c2cc3ccccc3oc2=O)cs1)c1ccco1`?
JMJD2A Tudor: -30%; L3MBTL1 inh: 9%; HP1b chromo inh: 27%; BAZ2B inh: inconclusive; PI5P4K alpha inh: -5; G9a inh: 35µM*

Results for Cc1ccn2c(=O)cc(C)nc2c1 ?
JMJD2A Tudor: -10%; HP1b chromo inh: 15%; BAZ2B inh: -13%; PI5P4K alpha inh: -7; G9a inh: -29%

Results for C=C1c2cc(C)ccc2NC(=O)N1c1ccccc1 ?
JMJD2A Tudor: -8%; L3MBTL1 inh: 1%; HP1b chromo inh: 14%; BAZ2B inh: 0%; PI5P4K alpha inh: 4; G9a inh: 32µM*

Results for COc1ccc2[nH]c(=O)c(CN(CCc3ccccc3)Cc3nnnn3CC3CCCO3)cc2c1 (stereo not drawn) ?
JMJD2A Tudor: -20%; L3MBTL1 inh: -15%; HP1b chromo inh: 13%; BAZ2B inh: -17%; G9a inh: 8.9µM*

Results for O=C(Nc1c(C(=O)c2ccc(F)cc2)oc2ccccc12)c1cc(-c2ccccc2)on1 ?
JMJD2A Tudor: 3%; HP1b chromo inh: 49%; BAZ2B inh: -2%; G9a inh: -19%[59 µM]

How did O=C(COc1ccc2oc(-c3ccco3)cc(=O)c2c1)N1CCCCC1 do in these assays?
JMJD2A Tudor: -2%[11.4 µM]; L3MBTL1 inh: 3%[11.4 µM]; HP1b chromo inh: inconclusive; BAZ2B inh: 50µM*; PI5P4K alpha inh: -15; G9a inh: inconclusive

What do the screens show for `O=C(CNC(=O)c1ccccc1)N/N=C/c1cc(Br)ccc1O`?
JMJD2A Tudor: -4%; L3MBTL1 inh: -5%; HP1b chromo inh: 43%; BAZ2B inh: 8%; PI5P4K alpha inh: 2; G9a inh: 23%[59 µM]

Results for CC(=O)c1ccc(OC(=O)CCc2nc3ccccc3s2)cc1 ?
JMJD2A Tudor: -17%; L3MBTL1 inh: -1%; HP1b chromo inh: 36%; BAZ2B inh: inconclusive; PI5P4K alpha inh: -13; G9a inh: 32µM*

Results for Cc1cccc(CCNC(=O)CN(c2ccc(C(C)C)cc2)S(=O)(=O)c2c(C)nn(C)c2C)c1 ?
JMJD2A Tudor: -21%; HP1b chromo inh: 34%; BAZ2B inh: -13%; G9a inh: -38%[59 µM]

What do the screens show for `S=c1[nH]nc(-c2cc(-c3ccccc3)n[nH]2)n1/N=C/c1c(Cl)cccc1Cl`?
JMJD2A Tudor: 45µM*; L3MBTL1 inh: -12%; HP1b chromo inh: 6%; BAZ2B inh: 79µM*; PI5P4K alpha inh: inconclusive; G9a inh: 4µM*

What do the screens show for `CCCN(CCO)CCCc1ccccc1`?
JMJD2A Tudor: 2.8µM*; HP1b chromo inh: inconclusive; BAZ2B inh: inconclusive; PI5P4K alpha inh: -7; G9a inh: inconclusive

Results for COc1ccc(-c2csc3ncnc(N4CCN(c5ccccc5[N+](=O)[O-])CC4)c23)cc1 ?
JMJD2A Tudor: inconclusive; HP1b chromo inh: inconclusive; BAZ2B inh: inconclusive; PI5P4K alpha inh: 15; G9a inh: 14µM*

What do the screens show for `Cc1ccc(C2=CC(c3ccc(C)cc3)n3ncnc3N2)cc1` (stereo not drawn)?
JMJD2A Tudor: -17%; HP1b chromo inh: 56%; PI5P4K alpha inh: -4

How did COC(=O)c1ccc(OC)c(Cn2c(=O)n(-c3ccc(C)cc3)c(=O)c3c2cnn3C)c1 do in these assays?
JMJD2A Tudor: -7%; HP1b chromo inh: 25%; BAZ2B inh: -2%; G9a inh: -26%[59 µM]

What do the screens show for `C/C(=N\Nc1ccc(C)c(Cl)c1)c1ccncc1`?
JMJD2A Tudor: inconclusive; HP1b chromo inh: 23%; BAZ2B inh: inconclusive; PI5P4K alpha inh: 2; G9a inh: 22µM*

How did Cc1nc2ccccc2n1CCc1nc2c3ccccc3nc(SCc3cccc(F)c3)n2n1 do in these assays?
JMJD2A Tudor: -8%; HP1b chromo inh: 37%; BAZ2B inh: 1%; G9a inh: 0%[59 µM]

How did O=C(NC(=S)NNS(=O)(=O)c1ccc(Cl)cc1)c1cccnc1 do in these assays?
JMJD2A Tudor: -14%; L3MBTL1 inh: 4%; HP1b chromo inh: 22%; BAZ2B inh: 2%; PI5P4K alpha inh: -2; G9a inh: 50µM*

What do the screens show for `Cc1ccccc1-c1nc(CNC(=O)NC2CCCCC2)c(C)o1`?
JMJD2A Tudor: -11%; HP1b chromo inh: 31%; BAZ2B inh: -10%; G9a inh: 5%[59 µM]

Results for CC(C)(C)c1ccc(S(=O)(=O)N2CCN(Cc3noc(CCC(=O)N4CCCCC4)n3)CC2)cc1 ?
JMJD2A Tudor: -33%; HP1b chromo inh: 24%; BAZ2B inh: -14%; G9a inh: inconclusive

How did CCCNS(=O)(=O)c1ccc(NC(=O)c2ccccn2)cc1 do in these assays?
JMJD2A Tudor: 20µM*; L3MBTL1 inh: -4%; HP1b chromo inh: 16%; BAZ2B inh: 0%; PI5P4K alpha inh: 6; G9a inh: -7%

How did CCc1nc(CN2CCCC(C(=O)c3ccc4c5c(cccc35)CC4)C2)c(C)[nH]1 (stereo not drawn) do in these assays?
JMJD2A Tudor: inconclusive; L3MBTL1 inh: inconclusive; HP1b chromo inh: -20%; BAZ2B inh: inconclusive; PI5P4K alpha inh: 0; G9a inh: inconclusive

Results for CC(C)c1cnc2c(c1SCC(=O)Nc1cccc([N+](=O)[O-])c1)c(=O)n(C)c(=O)n2C ?
JMJD2A Tudor: inconclusive; HP1b chromo inh: 28%[57 µM]; BAZ2B inh: -16%; G9a inh: inconclusive

How did NNC(=S)Nc1ccc(S(=O)(=O)N2CCOCC2)cc1 do in these assays?
JMJD2A Tudor: inconclusive; L3MBTL1 inh: -3%; HP1b chromo inh: 1%; BAZ2B inh: -10%; PI5P4K alpha inh: inconclusive

Results for Cc1ccc(C(=O)C(C)OC(=O)C2CCN(c3ccc(C(F)(F)F)cn3)CC2)cc1C (stereo not drawn) ?
JMJD2A Tudor: 37%; L3MBTL1 inh: 6%; HP1b chromo inh: 75%; BAZ2B inh: 17%; PI5P4K alpha inh: 17; G9a inh: 65%

How did O=C(Nc1ccc2nc(SCc3ccccc3)sc2c1)c1ccccc1F do in these assays?
JMJD2A Tudor: -3%; HP1b chromo inh: 50%; BAZ2B inh: -4%; G9a inh: 0%[59 µM]

How did COc1cc2ncnc(NCc3cccc(F)c3F)c2cc1OC do in these assays?
JMJD2A Tudor: -9%; HP1b chromo inh: 49%; BAZ2B inh: -4%; PI5P4K alpha inh: -15; G9a inh: 45µM*
